We go through 40 compounds from PubChem BioAssay (Tox21).

Active and inactive are the calls of the source. Calls follow the shape of the dose curve; as a rule, active = well fitted curve in the direction sought with a large enough effect in the repeat runs; inconclusive = weak or mixed curves; inactive = flat fitted curve, though single readings scatter.

The test in a line: qHTS assay to test for compound auto fluorescence at 590 nm (red) in HEK293 cells (AID 720679). The note with it: red autofluorescence 540/590 nm; series mostly up to 91.3 µM. The source says:
National Center for Advancing Translational Sciences [NCATS]
NIH Chemical Genomics Center [NCGC]
U.S. Environmental Protection Agency [EPA]
National Institutes of Environmental Health Sciences [NIEHS]
National Toxicology Program [NTP]
U.S. Food and Drug Administration [FDA]
Compound auto fluorescence often interferes with screening of the compound library against various biological targets and signaling pathways. Some of these compounds may have fluorophoric properties. Such properties may interfere with the assay outputs resulting in false positives and/or negatives. To decrease such complications and ensure the compound activities are relevant in terms of biological response, the Tox21 10K compound library was screened for auto fluorescence.
From the fluorophores used as reporter signals in our screening assays, the auto fluorescence equivalencies of compounds against three fluorophores have been evaluated: Triamterene, Fluorescein and Rose Bengal sodium for blue, green and red fluorescence, respectively. The fluorescence intensities were measured using Excitation/Emission wavelengths at 405/460nm, 485/535nm and 540/590nm for blue, green and red labels, respectively. This assay includes the red fluorescence data.
Tox21 Assay Protocol Summary:
2,000 HEK293 cells in 5 uL of culture medium containing 10% dialyzed FBS per well were dispensed into black wall/clear bottom 1536-well plates using a Multidrop Combi Dispenser (Thermo Scientific). The assay plates were incubated for 4-5 hr at 37C to allow cell attachment to the well bottom, followed by the transfer of 23 nL compound or DMSO vehicle by a pintool work station (Kalypsys, San Diego, CA). After the assay plates were incubated overnight at 37C and 5% CO2, fluorescence intensities in the assay plates were measured by an Envision (PerkinElmer, Shelton, CT) plate reader using three labels for measuring blue, green and red fluorescence at […] 460, 535 and 590nm respectively.
(In qHTS, concentration-response curves come from the screen itself.)
Regarding `CC(C)Cc1ccccc1`, the result was inactive.

In the case of `CCC(C)C=O` (stereo not given), the call was inactive. Take `NCCc1ccc(O)c(O)c1`: the outcome was inactive.

In the case of `CS(=O)(=O)c1ccc([C@@H](O)[C@@H](CO)NC(=O)C(Cl)Cl)cc1`, the result was inactive. In the case of `Nc1cc(-c2ccncc2)c[nH]c1=O` it was “inactive”; in that of `Oc1ccc2ccccc2c1`, “inactive”; in that of `CCC(=O)O`, “inactive”. Regarding `CCCCC(CC)C(=O)OCCOCCOCCOC(=O)C(CC)CCCC` (stereo not given), the result was inactive. Take `CC1Cc2ccccc2N1NC(=O)c1ccc(Cl)c(S(N)(=O)=O)c1` (stereo not given): the outcome was inactive. Under `CC#C[C@]1(O)CC[C@H]2[C@@H]3CCC4=CC(=O)CCC4=C3[C@@H](c3ccc(N(C)C)cc3)C[C@@]21C` stands “inactive”; under `CC1=C(CC(=O)O)c2cc(F)ccc2/C1=C\c1ccc(S(C)=O)cc1` (stereo not given), “inactive”; under `Clc1ccc(Cl)c(Cl)c1Cl`, “inactive”. Consider `C=C(C)C(=O)OCC(CC)(COC(=O)C(=C)C)COC(=O)C(=C)C`, for which the outcome was inactive. In the case of `CCCCOCCO` it was “inactive”.

Regarding `O=C(c1cc(O)c(O)c(O)c1)c1ccc(O)c(O)c1O`, the result was inactive. Consider `CCCCOCCOCCOC(=O)CCCCC(=O)OCCOCCOCCCC`, for which the compound was called inactive.

As to `Oc1c(Cl)cc(Cl)c(Cl)c1Cl`, the compound was classed as inactive. Under `C=C1CC[C@H](O)CC1=C/C=C1\CCC[C@]2(C)[C@@H]([C@H](C)/C=C/[C@H](C)C(C)C)CC[C@@H]12` stands “inactive”. Regarding `CCCCC(CC)COC(C)=O` (stereo not given), the outcome was inactive. Under `CN(C)c1cccc(O)c1` stands “inactive”.

Consider `Oc1ccc(OCc2ccccc2)cc1`, for which the outcome was inactive. In the case of `ClC1=C(Cl)C(Cl)(Cl)C(Cl)=C1Cl` it was “inactive”. Under `Cc1cc(O)cc(C)c1Cl` stands “inactive”. For `OC1CCCC1`, the result was inactive. `Cc1ccc(N)c(S(=O)(=O)O)c1`: the result was inactive. As for `C[C@@H](O)[C@H]1C(=O)N2C(C(=O)O)=C(S[C@@H]3CN[C@H](C(=O)N(C)C)C3)[C@H](C)[C@H]12`, the compound was classed as inactive. Take `CC(=O)Nc1ccc(C(=O)O)cc1`: the call was inactive.

Consider `CC1=CC[C@H]2C[C@@H]1C2(C)C`, for which the outcome was inactive.

In the case of `Clc1cc(Cl)c(Cl)cc1Cl`, the result was inactive.

Take `C/C=C(C)/C=C/C=C(C)C`: the compound was called inactive. Under `NCc1cccc(CN)c1` stands “inactive”; under `CC(C)n1c(/C=C/[C@@H](O)C[C@@H](O)CC(=O)O)c(-c2ccc(F)cc2)c2ccccc21`, “inactive”. In the case of `Cc1cc(O)c2c(c1)C(=O)c1cc(O)cc(O)c1C2=O` it was “inactive”; in that of `O=S(=O)(Oc1ccc(Cl)cc1Cl)c1ccccc1`, “inactive”. Turning to `Cn1c([N+](=O)[O-])cnc1COC(N)=O`, the outcome was inactive. Under `OC[C@@H](O)[C@H](O)[C@H](O)[C@@H](O)CO` stands “inactive”; under `Cc1ccc(C)c(C)c1`, “inactive”. In the case of `Nc1nc2ncc(CNc3ccc(C(=O)N[C@@H](CCC(=O)O)C(=O)O)cc3)nc2c(=O)[nH]1` it was “inactive”.

For the compound `OCCOCCOCCOCCO`, the compound was called inactive.

Turning to `Oc1ccc2ccccc2c1N=Nc1ccccc1`, the compound was called inactive.
